Experimental data: the supplement of paper PMC6411743
± gives the standard deviation of the averaged measurements. The full data set covers some 5,400 targets. This sample favours those with the largest changes.

Compound: Nc1nc2c(ncn2[C@@H]2O[C@H](COP(=O)(O)OP(=O)(O)OP(=O)(O)O)[C@@H](O)[C@H]2O)c(=O)[nH]1 [guanosine triphosphate]
Assay: NP40-soluble protein abundance relative to vehicle (solubility fold change) (ratio); higher = more soluble protein in presence of GTP
Protocol: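 Solubility proteome profiling in Jurkat crude lysate. Lysate was treated with Mg-GTP (0.1-10 mM) for 10 min at room temperature and 3 min at 37 °C, then solubilised with 0.8% NP40 and benzonase, followed by ultracentrifugation. Proteins were quantified by TMT10 LC-MS/MS; the value is the NP40-soluble abundance relative to the NP40-processed vehicle, from 3 independent experiments.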

UniProt Q8N5G2
UniProt Q8N5G2, sequence (Q8N5G2 whole entry): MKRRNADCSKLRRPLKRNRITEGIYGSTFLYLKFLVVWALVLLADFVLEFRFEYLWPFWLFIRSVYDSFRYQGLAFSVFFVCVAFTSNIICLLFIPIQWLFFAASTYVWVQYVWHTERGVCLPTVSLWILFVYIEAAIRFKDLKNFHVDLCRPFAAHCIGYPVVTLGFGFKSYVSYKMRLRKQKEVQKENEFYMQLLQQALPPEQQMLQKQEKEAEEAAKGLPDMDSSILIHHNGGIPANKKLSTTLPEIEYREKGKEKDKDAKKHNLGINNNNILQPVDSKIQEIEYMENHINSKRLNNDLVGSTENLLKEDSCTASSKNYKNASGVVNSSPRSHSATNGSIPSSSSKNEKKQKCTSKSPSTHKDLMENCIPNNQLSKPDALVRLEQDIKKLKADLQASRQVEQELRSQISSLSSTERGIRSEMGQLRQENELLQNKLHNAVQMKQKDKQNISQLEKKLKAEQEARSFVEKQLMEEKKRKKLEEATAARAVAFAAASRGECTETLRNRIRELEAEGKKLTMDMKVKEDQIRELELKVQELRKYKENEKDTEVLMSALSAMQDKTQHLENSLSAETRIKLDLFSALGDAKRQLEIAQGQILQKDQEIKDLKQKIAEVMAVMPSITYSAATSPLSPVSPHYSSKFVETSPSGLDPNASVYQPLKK
NP40-soluble protein abundance (concentration: 0.1mM): 1.07 ± 0.1
NP40-soluble protein abundance (concentration: 0.5mM): 1.03 ± 0.089
NP40-soluble protein abundance (concentration: 1mM): 1.12 ± 0.15
NP40-soluble protein abundance (concentration: 2mM): 1.3 ± 0.057
NP40-soluble protein abundance (concentration: 4mM): 1.26 ± 0.24
NP40-soluble protein abundance (concentration: 6mM): 1.16 ± 0.17
NP40-soluble protein abundance (concentration: 8mM): 1.24 ± 0.21
NP40-soluble protein abundance (concentration: 10mM): 1.43 ± 0.25

DHX9 (UniProt Q08211)
UniProt Q08211, sequence (Q08211 whole entry): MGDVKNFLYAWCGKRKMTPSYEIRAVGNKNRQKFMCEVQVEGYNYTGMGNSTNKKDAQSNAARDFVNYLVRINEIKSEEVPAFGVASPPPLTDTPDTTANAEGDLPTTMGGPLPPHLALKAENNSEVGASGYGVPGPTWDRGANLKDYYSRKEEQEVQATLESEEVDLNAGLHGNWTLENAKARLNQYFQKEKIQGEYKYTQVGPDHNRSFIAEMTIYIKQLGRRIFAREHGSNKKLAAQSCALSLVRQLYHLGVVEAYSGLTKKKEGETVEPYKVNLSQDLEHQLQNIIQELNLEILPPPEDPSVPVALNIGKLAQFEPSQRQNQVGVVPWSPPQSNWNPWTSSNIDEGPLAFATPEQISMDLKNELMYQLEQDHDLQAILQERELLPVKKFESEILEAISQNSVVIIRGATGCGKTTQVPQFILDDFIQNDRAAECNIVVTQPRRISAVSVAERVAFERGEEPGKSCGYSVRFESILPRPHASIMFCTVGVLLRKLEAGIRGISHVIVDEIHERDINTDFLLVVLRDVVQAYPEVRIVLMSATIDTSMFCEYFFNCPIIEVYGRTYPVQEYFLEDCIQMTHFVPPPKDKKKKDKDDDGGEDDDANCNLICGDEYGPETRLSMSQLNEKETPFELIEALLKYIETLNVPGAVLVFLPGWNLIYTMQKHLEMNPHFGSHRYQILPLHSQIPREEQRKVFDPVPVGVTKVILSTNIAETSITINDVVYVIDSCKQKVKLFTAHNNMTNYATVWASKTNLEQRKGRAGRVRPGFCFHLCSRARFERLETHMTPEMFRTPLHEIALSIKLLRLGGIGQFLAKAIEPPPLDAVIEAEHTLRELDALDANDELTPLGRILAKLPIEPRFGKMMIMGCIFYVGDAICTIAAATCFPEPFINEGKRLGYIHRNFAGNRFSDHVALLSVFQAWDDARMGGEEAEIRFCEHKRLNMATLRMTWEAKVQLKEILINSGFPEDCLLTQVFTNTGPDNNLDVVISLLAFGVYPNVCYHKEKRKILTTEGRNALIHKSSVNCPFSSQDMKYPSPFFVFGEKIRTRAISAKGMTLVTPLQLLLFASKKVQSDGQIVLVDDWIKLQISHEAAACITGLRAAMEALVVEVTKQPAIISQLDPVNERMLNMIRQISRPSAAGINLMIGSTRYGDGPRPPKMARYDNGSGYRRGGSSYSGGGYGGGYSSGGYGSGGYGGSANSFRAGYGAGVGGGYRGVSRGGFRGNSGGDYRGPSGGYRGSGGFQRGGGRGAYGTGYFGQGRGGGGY
NP40-soluble protein abundance (concentration: 0.1mM): 1.03 ± 0.088
NP40-soluble protein abundance (concentration: 0.5mM): 1.13 ± 0.16
NP40-soluble protein abundance (concentration: 1mM): 1.06 ± 0.17
NP40-soluble protein abundance (concentration: 2mM): 1.2 ± 0.26
NP40-soluble protein abundance (concentration: 4mM): 1.32 ± 0.28
NP40-soluble protein abundance (concentration: 6mM): 1.49 ± 0.37
NP40-soluble protein abundance (concentration: 8mM): 1.52 ± 0.3
NP40-soluble protein abundance (concentration: 10mM): 1.64 ± 0.33

RDH11 (UniProt Q8TC12)
UniProt Q8TC12, sequence (Q8TC12 whole entry): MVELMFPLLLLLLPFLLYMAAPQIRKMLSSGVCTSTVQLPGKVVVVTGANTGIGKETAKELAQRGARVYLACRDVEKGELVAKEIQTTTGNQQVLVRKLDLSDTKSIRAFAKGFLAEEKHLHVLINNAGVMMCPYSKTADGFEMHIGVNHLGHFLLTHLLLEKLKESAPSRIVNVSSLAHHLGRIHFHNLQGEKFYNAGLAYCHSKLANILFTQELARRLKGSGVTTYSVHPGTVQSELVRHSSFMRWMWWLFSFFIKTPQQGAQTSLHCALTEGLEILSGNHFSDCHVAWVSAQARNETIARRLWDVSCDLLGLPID
NP40-soluble protein abundance (concentration: 0.1mM): 1 ± 0.014
NP40-soluble protein abundance (concentration: 0.5mM): 0.985 ± 0.024
NP40-soluble protein abundance (concentration: 1mM): 0.911 ± 0.034
NP40-soluble protein abundance (concentration: 2mM): 0.895 ± 0.051
NP40-soluble protein abundance (concentration: 4mM): 0.867 ± 0.048
NP40-soluble protein abundance (concentration: 6mM): 0.88 ± 0.015
NP40-soluble protein abundance (concentration: 8mM): 0.824 ± 0.084
NP40-soluble protein abundance (concentration: 10mM): 0.782 ± 0.082

UniProt Q86V88|Q86V88-2
UniProt Q86V88, sequence (Q86V88 whole entry): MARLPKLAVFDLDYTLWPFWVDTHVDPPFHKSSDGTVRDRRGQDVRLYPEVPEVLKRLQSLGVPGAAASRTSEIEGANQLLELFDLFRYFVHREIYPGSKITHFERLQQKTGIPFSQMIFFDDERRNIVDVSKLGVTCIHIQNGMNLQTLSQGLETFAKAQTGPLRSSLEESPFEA
NP40-soluble protein abundance (concentration: 0.1mM): 0.975 ± 0.052
NP40-soluble protein abundance (concentration: 0.5mM): 0.901 ± 0.079
NP40-soluble protein abundance (concentration: 1mM): 0.953 ± 0.11
NP40-soluble protein abundance (concentration: 2mM): 0.872 ± 0.064
NP40-soluble protein abundance (concentration: 4mM): 0.869 ± 0.048
NP40-soluble protein abundance (concentration: 6mM): 0.839 ± 0.089
NP40-soluble protein abundance (concentration: 8mM): 0.858 ± 0.058
NP40-soluble protein abundance (concentration: 10mM): 0.88 ± 0.078

THOC5 (UniProt Q13769)
UniProt Q13769, sequence (Q13769 whole entry): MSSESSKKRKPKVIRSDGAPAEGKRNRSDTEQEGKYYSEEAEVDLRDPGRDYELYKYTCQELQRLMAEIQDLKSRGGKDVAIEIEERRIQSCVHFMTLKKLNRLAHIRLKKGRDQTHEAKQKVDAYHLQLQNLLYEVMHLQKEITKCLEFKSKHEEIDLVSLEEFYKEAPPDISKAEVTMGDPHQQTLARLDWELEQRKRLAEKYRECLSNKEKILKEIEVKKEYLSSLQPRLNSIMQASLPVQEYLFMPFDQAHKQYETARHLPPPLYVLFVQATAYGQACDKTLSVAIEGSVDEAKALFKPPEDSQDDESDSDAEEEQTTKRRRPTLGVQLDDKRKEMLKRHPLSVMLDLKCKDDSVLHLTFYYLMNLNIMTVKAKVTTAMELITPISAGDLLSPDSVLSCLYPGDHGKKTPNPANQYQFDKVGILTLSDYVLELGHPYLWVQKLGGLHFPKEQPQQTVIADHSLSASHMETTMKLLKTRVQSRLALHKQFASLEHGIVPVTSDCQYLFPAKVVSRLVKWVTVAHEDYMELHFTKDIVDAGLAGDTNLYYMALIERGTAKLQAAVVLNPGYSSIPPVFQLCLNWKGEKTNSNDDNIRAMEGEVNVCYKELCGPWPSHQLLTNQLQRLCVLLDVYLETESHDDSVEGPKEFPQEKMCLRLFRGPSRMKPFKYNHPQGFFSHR
NP40-soluble protein abundance (concentration: 0.1mM): 1.18 ± 0.0098
NP40-soluble protein abundance (concentration: 0.5mM): 1.35 ± 0.093
NP40-soluble protein abundance (concentration: 1mM): 1.5 ± 0.18
NP40-soluble protein abundance (concentration: 2mM): 1.83 ± 0.36
NP40-soluble protein abundance (concentration: 4mM): 2.21 ± 0.56
NP40-soluble protein abundance (concentration: 6mM): 2.3 ± 0.66
NP40-soluble protein abundance (concentration: 8mM): 2.45 ± 0.77
NP40-soluble protein abundance (concentration: 10mM): 2.37 ± 0.74
